Screening results deposited in PubChem by National Center for Advancing Translational Sciences (NCATS).
KB-3-1 tox: kills parental KB-3-1 adenocarcinoma cells; Potency, µM (series often up to 46.1 µM), usual class: cytotoxic; 400,000 tested, 1.4% active; KB-3-1 viability, CellTiter-Glo ATP luminescence, 72 h; note: nearly all actives have a fitted effect of over 60% in size
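Luminescent ATP read-out (CellTiter-Glo) measures survival of drug-naive KB-3-1 cells after 72 h compound exposure at 37 °C. Titration series was screened from lowest to highest concentration, with DMSO vehicle plates as background controls.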
HT1080NT lethal: kills 2HG-producing HT-1080-NT fibrosarcoma cells | AID 686970 | HT-1080-NT fibrosarcoma viability, CellTiter-Glo ATP luminescence, 48 h | Potency, µM (series often up to 46.1 µM), hits mostly cytotoxic | 360,000 tested, 1.6% active;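 note: NT is the 2HG producing partner of a matched IDH1 knockdown line; nearly all actives have a fitted effect of over 55% in size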
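Luminescent CellTiter-Glo readout after 48 hours of compound exposure at 37 degrees C defined viability of HT-1080-NT cells. Activity was normalized to DMSO wells and cell-free media wells; concentration-response curves were fitted and assigned curve classes.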
TDP1 cell CPT: DT40-hTDP1 cell growth loss with CPT; chicken DT40 Tdp1-/-;hTDP1 cells + 20 nM CPT, ATP luminescence, 48 h; Potency, µM (highest dose often 46.2 µM), most hits filed as inhibitors; 420,000 tested, 12% active; note: nearly all actives have a fitted effect of over 55% in size
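Chicken DT40 Tdp1-/- cells complemented with human TDP1, 400 cells/well, exposed to compounds plus 20 nM camptothecin for at least 48 h at 37 C; viability read as ATP content by CellTiter-Glo luminescence.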
HT1080 IDH1KD tx: toxicity to HT-1080 IDH1 knockdown cells (counter line); HT-1080 IDH1 knockdown viability, ATP luminescence, 48 h; Potency, µM (top dose mostly 46.1 µM), usual class: cytotoxic; 360,000 tested, 2% active
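Knockdown cells (IDH1KD HT-1080) received compounds 2 h after plating at 750 cells/well and were kept 48 h at 37 °C in 5% FBS RPMI. A CellTiter-Glo luminescence read gave % activity for curve fitting.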
KB-V1 MDR tox: KB-V1 MDR subline cytotoxicity | KB-V1 MDR cells viability, CellTiter-Glo, 72 h | Potency, µM (highest dose often 46.1 µM), usual class: cytotoxic | 400,000 tested, 3.4% active | AID 1347076; note: nearly all actives have a fitted effect of over 60% in size
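Following 72 h at 37 degrees C with compound, KB-V1 cell viability was read by CellTiter-Glo luminescence, medium being phenol-red-free DMEM plus 10% FBS; concentration-response parameters came from normalized, curve-fitted qHTS data.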
TDP1 cell noCPT: qHTS for Inhibitors of human tyrosyl-DNA phosphodiesterase 1 (TDP1): qHTS in cells in absence of CPT. DT40 Tdp1-/- hTDP1 cells, no CPT, ATP luminescence, 48 h. Potency, µM (top dose mostly 46.2 µM), usual class: inhibitors. 420,000 tested, 15% active. AID 686978, 2013; note: nearly all actives have a fitted effect of over 55% in size
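DT40 Tdp1-/-;hTDP1 cells, no CPT (DMSO vehicle only), 400 cells/well; compounds pin-transferred; ≥48 hr, 37 °C; CellTiter-Glo 30 min RT dark, luminescence read.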
Numbers stand for hits; - = inactive; ? = inconclusive; . = no result given; ! = not confirmed by another sample. Only some compounds are listed: those with a hit (about 19% of all), similar ones and a draw of the others. Calls come from the whole dose curve; as a rule, active = well fitted curve in the direction sought with a large enough effect; inconclusive = small, poorly fitted or top-dose-only effect, or another doubt; inactive = no such curve, though single readings can be large; an effect the other way counts as inactive or inconclusive.

SMILES	KB-3-1 tox	HT1080NT lethal	TDP1 cell CPT	HT1080 IDH1KD tx	KB-V1 MDR tox	TDP1 cell noCPT
Cc1ccc(OCCSc2nc3ccccc3n2CCC(=O)O)c(C(C)C)c1	-	-	-	-	?	?
CN(C)CCCN(C(=O)c1ccc([N+](=O)[O-])o1)c1nc2cc3c(cc2s1)OCO3	-	-	18µM	-	-	?
CCOC(=O)c1c(C)oc2ncnc(N3CCN(c4ccccc4)CC3)c12	-	.	8.2µM	.	?	8.2µM
O=C(NCCN1C(=O)S/C(=C\c2ccc(Cl)cc2Cl)C1=O)C1=COCCO1	?	?	15µM	?	?	12µM
OCc1nc2ccccc2n1CCCCOc1ccccc1	-	-	?	-	-	?
O=C(COc1ccc(S(=O)(=O)N2CCCC2)cc1)NCc1ccccn1	-	-	-	-	-	-
O=c1cc(CSc2nnc(-c3cccs3)n2Cc2ccccc2)nc2sc3ccccc3n12	-	-	5.8µM	26µM	?	3.7µM
CN(C)CCCN(C(=O)COc1ccc(Cl)cc1)c1nc2cc3c(cc2s1)OCO3	-	?	8.2µM	?	-	13µM
O=C(C1CCN(S(=O)(=O)c2cccc3nsnc23)CC1)N1CCn2c1nc1ccccc12	-	-	?	-	-	16µM
O=C(Nc1ccc(Cl)c(S(=O)(=O)N2CCOCC2)c1)c1ccc2c(c1)OCCO2	-	-	?	-	?	?
O=C(Nc1cccc(C(=O)N2CCN(c3ccccc3)CC2)c1)c1nsc2ccccc12	-	.	?	.	-	?
CC(C)(C)c1cccc(S(=O)(=O)N2CCN(c3nc(-c4cccs4)nc4ccccc34)CC2)c1	.	-	?	-	.	?
CCC1=Nc2cc(C(=O)NCc3ccco3)ccc2Sc2ccc(Cl)cc21	1.5µM	5.2µM	1.3µM	?	1.5µM	1µM
CCCSCCCNC(=O)CN1C(=O)COc2ccc(S(=O)(=O)N3CCC(C)CC3)cc21	-	.	.	.	?	.
Cc1csc(N2CCCC2c2nc3cc(C(F)(F)F)ccc3n2CCOCCO)n1 (configuration not stated)	-	-	9.2µM	-	-	?
COc1ccc(Cl)cc1N(C)C(=O)Cc1noc2ccc(C)cc12	-	.	16µM	.	-	18µM
Cc1ccc2nc(SCc3nc4ccccc4c(=O)[nH]3)[nH]c2c1	-	-	?	-	?	21µM
COc1ccc(S(=O)(=O)N2CCC(C(=O)Nc3ccc(OC)c(OC)c3)CC2)cc1C	-	-	-	-	-	-
CNc1cc(-c2cc(OC)ccc2OC)ncn1	-	-	-	-	-	-
Cc1cccc(/C=N/NC(=O)c2cccc([N+](=O)[O-])c2)n1	-	-	18µM	-	-	21µM
CC(C)C[C@H]1COc2cccc(N3CCSCC3)c2S(=O)(=O)N1	-	-	-	-	-	?
Cc1ccc(NC(=O)CCCn2c(=S)[nH]c3ccsc3c2=O)cc1C	-	-	-	-	-	-
O=C(NC(=S)Nc1ccc(S(=O)(=O)N2CCCC2)cc1)C1CC1	-	-	?	-	?	?
CC(=O)SC[C@@H](C)C(=O)N1CCC[C@H]1C(=O)N[C@@H](Cc1ccccc1)C(=O)O	.	.	-	.	.	-
COc1cc2c(C(=O)N(C)c3ccc(F)cc3)cn(C)c(=O)c2cc1OC	-	-	-	-	-	-
SMILES	KB-3-1 tox	HT1080NT lethal	TDP1 cell CPT	HT1080 IDH1KD tx	KB-V1 MDR tox	TDP1 cell noCPT
Cc1ccccc1OCC(=O)N1N=C(C(F)(F)F)CC1(O)C(C)(C)C (configuration not stated)	-	?	?	?	?	16.4µM
C/C(=N/N1CCN(c2ccccn2)CC1)c1cccc([N+](=O)[O-])c1	-	-	-	-	-	?
O=c1cc(-c2ccccc2O)oc2cc(O)cc(O)c12	.	.	30µM	.	.	21µM
O=C(CCc1nnc(CCCCc2ccccc2)o1)N1CCCC(O)C1 (configuration not stated)	-	-	-	-	-	-
O=Cc1c(NC2CCCCC2)c2ccccc2[nH]c1=O	-	-	-	-	-	-
C[C@H](CO)N1C[C@H](C)[C@@H](CN(C)CC2CCOCC2)Oc2cc(C#Cc3ccccc3F)ccc2S1(=O)=O	-	-	18.4µM	-	?	9.2µM
Cc1cc(C)c(OCCOCCn2c(-c3ccc(Cl)cc3)nc3ccccc3c2=O)c(C)c1	-	.	?	.	?	-
COC[C@@H]1CCCN1[C@H]1CS(=O)(=O)N[C@@H]1COCc1ccccc1	-	-	-	-	-	-
COc1ccc(C2CCCN2C(=S)Nc2ccc(C)cc2Cl)cc1OC (configuration not stated)	-	-	?	-	-	16µM
Cc1ccccc1NC(=O)Cn1c(=O)n(Cc2ccc3c(c2)OCO3)c(=O)c2ccccc21	-	.	-	.	-	16µM
CCc1nnc2n1N=C(c1ccc(-c3cc(Cl)ccc3Cl)o1)CS2	-	-	-	-	-	?
COc1ccc(CN(C(=O)/C=C/c2ccccc2Cl)C2CCS(=O)(=O)C2)cc1 (configuration not stated)	-	-	?	-	-	23µM
Cc1oc(-c2cccc(Cl)c2)nc1CN1CCCC(C(=O)NCc2ccc(Cl)cc2)C1 (configuration not stated)	-	.	8.2µM	.	-	7.31µM
COc1ccccc1S(=O)(=O)Cc1ccc(C(=O)NC2CCCCC2)o1	-	-	-	-	14.6µM	?
N#CCCCCn1ccc(NC(=O)c2ccc(Cl)cc2O)n1	-	-	-	-	-	-
CCc1ccc(NC(=O)Cn2c(=O)n(CCc3ccccc3)c(=O)c3sc4ccccc4c32)cc1	-	.	?	.	-	?
CCN(CC)C1=NS(=O)(=O)c2cc([N+](=O)[O-])ccc21	?	-	18µM	-	?	23µM
CC1=C(C(=O)OCC2CCCO2)C(c2cccc(C(F)(F)F)c2)C2=C(CC(c3ccco3)CC2=O)N1 (configuration not stated)	15.8µM	-	?	?	?	?
COc1ccccc1NC(=O)Cn1c(=O)n(Cc2ccc3c(c2)OCO3)c(=O)c2oc3ccccc3c21	.	.	-	.	.	-
COCc1c(C(=O)Nc2nnc(C3CC3)s2)oc2ccccc12	?	-	?	-	-	12µM
COc1ccc(CCNc2oc(COc3ccccc3)nc2C#N)cc1	-	-	?	-	16µM	?
COc1ccccc1C(=O)NC(=S)/C=C1/N(C)c2ccccc2C1(C)C	-	-	?	-	-	?
CC(C)Sc1nc(NCc2ccco2)c2c3c(sc2n1)COC(C)(C)C3	-	-	25.9µM	-	-	14.6µM
Cc1ccc(-c2nc3ccc(Cl)cn3c2CC2CCCCC2)cc1	-	-	-	-	?	?
CSc1ccc(CNCc2c(C(=O)O)c(C)n(Cc3ccc(F)cc3Cl)c2C)cc1	-	.	?	.	-	-
COc1ccccc1NC(=O)c1nc(SCc2ccc(F)cc2)ncc1Cl	.	.	-	.	.	-
